From PubChem BioAssay (NCI) come the findings set out here.

The panel holds about 83,000 compounds, 20% with a hit somewhere; the sample as a whole holds those more often.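 Treatment: one concentration, 48 hours, 96-well format. Scoring: percent growth, with anything below 10 considered active.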 A number with no mark means an inactive call. Active and inactive are the calls of the source.

This test relates to M14 melanoma. Briefly: NCI-60 one-dose screen, 48 h (100 = growth as untreated, 0 = no growth, -100 = all killed). The settings on record: 10 µM.
As for `CCNc1nc2c(cnn2C)c(=O)[nH]1`, the growth is 99.3%.
The value for `O=[N+]([O-])c1cccc(N=Nc2ccc(O)cc2O)c1` was 97%; that for `CC(=O)/C(Cc1ccccc1)=N/O` was 94.8%.
In the case of `O=[N+]([O-])c1ccccc1N=Nc1ccc(O)cc1O` it was 110%; in that of `CCn1c(=O)n(C)c2c(=O)n(C)c(=O)n(C)c21`, 101%; in that of `O=P(O)(O)OCC(O)CO` (centres undefined), 101%.
In the case of `CCCCCCCCCCC1CO1` (centres undefined) it was 108%; in that of `CC(=O)OCCO`, 105%; in that of `CC(=O)OCC(=O)[C@@]1(O)CC[C@H]2[C@@H]3CC[C@@H]4C[C@H](O)CC[C@]4(C)[C@H]3C(=O)C[C@@]21C`, 110%.
For `COc1cc2c3cc1Oc1c(OC)c(OC)cc4c1C(Cc1ccc(O)c(c1)Oc1ccc(cc1)CC3N(C)CC2)N(C)CC4` (centres undefined), the growth is -77.8% (active).
The value for `COc1cccc(/C=N/NC(=S)NC2CC3CCC2C3)c1O` (centres undefined) was 55.7%; that for `O=S(=O)(Cc1ccccc1)c1ccccc1` was 104%; that for `COc1cc2nn(-c3ccccc3N)nc2cc1OC` was 107%.
For the molecule `CC1C(=O)c2ccccc2CC1C(=O)O` (centres undefined), the growth is 113%.
The value for `O=[N+]([O-])c1ccc(S(=O)(=O)NN=C2CCCCC2)cc1` was 106%; that for `CC(=O)c1ccc(N=C(C#N)C2=C(O)c3ccccc3C2=O)cc1` was 105%.
On to `CNc1nc(NC)c2cn[nH]c2n1`, for which the growth is 102%.
In the case of `CC(=Nc1ccccc1)C1=C(O)C(Cc2cccc(F)c2)NC1=O` (centres undefined) it was 7.5% (active); in that of `CCOC(=O)c1ccc(NC(=S)P(=O)(c2ccccc2)c2ccccc2)cc1`, 97.7%.
